Results reported in PubChem BioAssay (Tox21).
Inconclusive results are not listed. Calls of active or inactive are those of the source. Unless noted, calls follow the shape of the full dose curve.

Assays:
[1] = target: Gonadotropin-releasing hormone receptor (Homo sapiens) (UniProt P30968); test: Human gonadotropin-releasing hormone receptor (GnRHR) small molecule agonists, calcium flux assay in GnRHR-HEK293 cells (AID 1920063); also: nearly all actives have a fitted effect of over 35% in size
How it was run: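 Compounds dissolved in DMSO are pin-transferred onto dye-loaded GnRHR-HEK293 cells, which were seeded 18 h before at 37 C/5% CO2. Calcium signal is read as fluorescence intensity at 1 s intervals for 3 min.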

[2] = target: KiSS-1 receptor (Homo sapiens) (UniProt Q969F8); test: Human kisspeptin (KISS1R) small molecule agonists, calcium flux assay in KISS1R-HEK293 cells (AID 1920064; active = well fitted activation curve with a large enough effect in the repeat runs)
How it was run: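 Cell line: HEK293, stable human KISS1R. Dye loading 1 h at 37 C after 18 h culture. Read: kinetic fluorescence, 480/540 nm, 3 min at 1 s intervals.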

[3] = G protein-coupled receptor (GPCR) small molecule agonists, calcium flux assay: HEK293 wild type cell line counter screen (AID 1920065)
How it was run: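 Tox21 10K compounds, 15 concentrations each in triplicate, pin-transferred in DMSO onto dye-loaded cells; kinetic read at 480/540 nm for 3 min, 1 s intervals.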

[4] = p53 small molecule agonists, cell-based qHTS assay with human liver microsomes (AID 1963577);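 also: p53 response element beta-lactamase reporter cells with liver microsomes plus NADPH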
How it was run: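 Steps: plate p53RE-bla cells, incubate 5 h at 37 C; add compound in DMSO; add microsomes (0.5 mg/mL final) and NADPH (0.5 mg/mL final); incubate 16 h at 37 C; add LiveBLAzer, 2 h RT; read fluorescence.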

[5] = p53 small molecule agonists, cell-based qHTS assay with rat liver microsomes (AID 1963578)
How it was run: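 Metabolic activation is supplied by rat liver microsomes with NADPH (each 0.5 mg/mL final). p53RE-bla cells incubate with compound 16 h at 37 C; reporter activity is measured by LiveBLAzer fluorescence.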

[6] = p53 small molecule agonists, cell-based qHTS assay with human liver microsomes: qHTS cell viability counter screen (AID 1963579); also: nearly all actives have a fitted effect of over 45% in size
How it was run: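 After the 460/530 nm beta-lactamase read, CellTiter-Glo was added to the same wells and luminescence measured after 30 min at room temperature, giving viability of p53RE-bla cells treated 16 h with compounds plus microsomes and NADPH.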

[7] = p53 small molecule agonists, cell-based qHTS assay with rat liver microsomes: qHTS cell viability counter screen (AID 1963580); also: nearly all actives have a fitted effect of over 45% in size
How it was run: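 Cytotoxicity counter screen: intracellular ATP read by CellTiter-Glo luminescence in the p53 reporter wells. HCT-116 p53RE-bla cells were treated for 16 h at 37 C alongside rat liver microsomes and NADPH, each 0.5 mg/mL final.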

[8] = p53 small molecule agonists, cell-based qHTS assay: qHTS cell viability counter screen (AID 1963581); also: nearly all actives have a fitted effect of over 45% in size
How it was run: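 ATP content measured by luminescence in HCT-116 p53RE-bla cells treated 16 h at 37 C, same wells as the reporter screen.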

[9] = p53 small molecule agonists, cell-based qHTS assay (AID 1963582; active = well fitted activation curve with a large enough effect in the signal ratio in the repeat runs, not every such curve was filed as active; the % refers to the signal ratio)
How it was run: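 16 h compound exposure (37 C) of p53 response element–bla cells, preceded by 5 h recovery at 37 C/5% CO2; read-out via LiveBLAzer B/G FRET substrate, 2 h RT, fluorescence intensity.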

[10] = target: 5-hydroxytryptamine receptor 2A (Homo sapiens) (UniProt P28223); test: 5-hydroxytryptamine receptor 2A (HTR2A) small molecule antagonists, cell-based qHTS assay (AID 1963586); also: nearly all actives have a fitted effect of over 45% in size
How it was run: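 CHO cells stably expressing human HTR2A were plated for 18 h at 37 C, then loaded with calcium dye for 1 h. Compounds were preincubated 5 min at room temperature before DOI (4 nM solution) was added. Kinetic fluorescence was read for 3 min.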

[11] = target: 5-hydroxytryptamine receptor 2A (Homo sapiens) (UniProt P28223); test: 5-hydroxytryptamine receptor 2A (HTR2A) small molecule agonists, cell-based qHTS assay (AID 1963587); also: nearly all actives have a fitted effect of over 30% in size
How it was run: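 Kinetic calcium-flux fluorescence (2 min, 1 sec intervals) after compound addition in agonist mode. HTR2A-CHO cells were cultured 18 h, then dye-loaded 1 h at 37 C.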

[12] = target: Muscarinic acetylcholine receptor M1 (Homo sapiens) (UniProt P11229); test: Cholinergic receptor muscarinic 1 (CHRM1) small molecule antagonists, cell-based qHTS assay (AID 1963588); also: nearly all actives have a fitted effect of over 40% in size
How it was run: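 Compounds were tested at 15 concentrations in three independent runs. Dye-loaded CHRM1-CHO cells were exposed 5 min at room temperature before stimulation by acetylcholine added at 50nM. Intracellular calcium was read kinetically on FDSS for 3 min.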

[13] = target: Muscarinic acetylcholine receptor M1 (Homo sapiens) (UniProt P11229); test: Cholinergic receptor muscarinic 1 (CHRM1) small molecule agonists, cell-based qHTS assay (AID 1963589); also: nearly all actives have a fitted effect of over 35% in size
How it was run: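 Homogeneous fluorescence calcium flux, agonist mode. Human M1-expressing CHO cells; compound dosed at 15 concentrations, three independent runs; signal sampled every 1 sec.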

[14] = cAMP Responsive Elements (CRE) small molecule agonists, cell-based qHTS assay (AID 1963590)
How it was run: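 HEK 293T cells stably bearing CRE-bla were plated at 2,000 cells per well and rested 18 h. Compounds, positive controls or DMSO were added for 3 h at 37 C. LiveBLAzer B/G substrate was then loaded for 2 h at room temperature.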

[15] = cAMP Responsive Elements (CRE) small molecule antagonists, cell-based qHTS assay (AID 1963591; active = well fitted inhibition curve with a large enough effect in the signal ratio in the repeat runs, not every such curve was filed as active; the % refers to the signal ratio)
How it was run: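 First, CRE-bla HEK293T cells settled 18 h at 37 C. Next, compound and 0.25 uM final NKH477 were applied for 3 h. Last, LiveBLAzer B/G substrate was loaded for 2 h at room temperature.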

[16] = target: Beta-2 adrenergic receptor (Homo sapiens) (UniProt P07550); test: Adrenergic beta2 receptor (ADRB2) small molecule antagonists, cell-based qHTS assay (AID 1963592); also: series mostly up to about 92 µM; nearly all actives have a fitted effect of over 50% in size
How it was run: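 Assay format: CHO-ADRB2 cells, 18-20hr seeding at 37C/5% CO2, then compound plus 1nM isoproterenol agonist mix for 0.5hr RT. Homogeneous time-resolved fluorescence cAMP detection after 1hr, expressed as 665/615 nm ratio.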

[17] = target: D(2) dopamine receptor (Homo sapiens) (UniProt P14416); test: Dopamine D2 receptor (DRD2) small molecule agonists, cell-based qHTS assay (AID 1963594); also: nearly all actives have a fitted effect of over 35% in size
How it was run: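 cAMP accumulation in DRD2-HEK293 cells measured by HTRF after 1 h detection; compounds added 10 min before NKH477 (200nM […]) forskolin-analogue stimulation, 30 min at room temperature, with Ro20-1724 present at 0.1 mM final.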

[18] = target: D(2) dopamine receptor (Homo sapiens) (UniProt P14416); test: Dopamine D2 receptor (DRD2) small molecule antagonists, cell-based qHTS assay (AID 1963595; active = well fitted inhibition curve with a large enough effect in the signal ratio in the repeat runs, with a control signal flat; the % refers to the signal ratio)
How it was run: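 HEK293 cells stably expressing DRD2, preincubated with 0.1 mM Ro20-1724 and compounds 10 min, were stimulated with 200 nM NKH477 plus 12 nM quinpirole for 30 min at room temperature; cAMP measured by HTRF (665/620 nm).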

[19] = target: Beta-2 adrenergic receptor (Homo sapiens) (UniProt P07550); test: Adrenergic beta2 receptor (ADRB2) small molecule agonists, cell-based qHTS assay (AID 1963593);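 also: CHO cells stably overexpressing human ADRB2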
How it was run: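 CHO cells stably over-expressing ADRB2 were plated overnight at 37C, then dosed with compounds plus a stimulation mix containing 100uM IBMX and 25uM Ro-20-1724 for 0.5hr at room temperature. cAMP was measured by HTRF competition, 1hr.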

Measured: Potency

Chain of 5-hydroxytryptamine receptor 2A (Homo sapiens) (P28223 whole entry, looked up): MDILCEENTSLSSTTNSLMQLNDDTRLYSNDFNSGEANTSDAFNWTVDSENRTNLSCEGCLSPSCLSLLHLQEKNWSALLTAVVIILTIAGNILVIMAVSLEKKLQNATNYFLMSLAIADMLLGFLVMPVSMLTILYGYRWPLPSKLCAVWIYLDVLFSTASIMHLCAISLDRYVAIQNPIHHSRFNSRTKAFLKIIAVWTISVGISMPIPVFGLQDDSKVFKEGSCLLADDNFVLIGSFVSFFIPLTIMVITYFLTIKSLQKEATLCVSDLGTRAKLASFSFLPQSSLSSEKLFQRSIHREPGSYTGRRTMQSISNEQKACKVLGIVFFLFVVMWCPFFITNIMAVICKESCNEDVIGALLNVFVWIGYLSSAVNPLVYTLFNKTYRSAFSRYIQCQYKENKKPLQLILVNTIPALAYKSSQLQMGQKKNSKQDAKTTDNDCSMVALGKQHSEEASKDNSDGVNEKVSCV
Chain of D(2) dopamine receptor (Homo sapiens) (P14416 whole entry, looked up): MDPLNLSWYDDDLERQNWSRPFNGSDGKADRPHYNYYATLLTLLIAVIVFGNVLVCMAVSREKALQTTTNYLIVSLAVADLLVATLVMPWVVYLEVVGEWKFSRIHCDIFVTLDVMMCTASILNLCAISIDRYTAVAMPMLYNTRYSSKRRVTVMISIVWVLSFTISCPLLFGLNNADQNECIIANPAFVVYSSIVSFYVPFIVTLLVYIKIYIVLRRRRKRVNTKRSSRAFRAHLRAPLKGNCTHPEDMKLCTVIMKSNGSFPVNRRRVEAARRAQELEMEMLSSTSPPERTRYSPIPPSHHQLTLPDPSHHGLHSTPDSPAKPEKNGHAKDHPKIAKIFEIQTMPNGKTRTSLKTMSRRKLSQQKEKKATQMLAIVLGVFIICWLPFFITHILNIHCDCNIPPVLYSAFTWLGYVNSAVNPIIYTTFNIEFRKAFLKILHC
Chain of Gonadotropin-releasing hormone receptor (Homo sapiens) (P30968 whole entry, looked up): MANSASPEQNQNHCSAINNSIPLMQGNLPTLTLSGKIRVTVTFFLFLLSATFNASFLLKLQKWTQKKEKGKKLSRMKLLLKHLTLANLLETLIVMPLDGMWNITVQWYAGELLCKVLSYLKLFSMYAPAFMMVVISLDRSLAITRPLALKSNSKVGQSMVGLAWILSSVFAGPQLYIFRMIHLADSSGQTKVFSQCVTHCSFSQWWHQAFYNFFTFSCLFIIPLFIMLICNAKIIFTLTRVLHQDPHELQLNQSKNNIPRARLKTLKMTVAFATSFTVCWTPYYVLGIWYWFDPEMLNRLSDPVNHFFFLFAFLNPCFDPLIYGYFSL
Chain of KiSS-1 receptor (Homo sapiens) (Q969F8 whole entry, looked up): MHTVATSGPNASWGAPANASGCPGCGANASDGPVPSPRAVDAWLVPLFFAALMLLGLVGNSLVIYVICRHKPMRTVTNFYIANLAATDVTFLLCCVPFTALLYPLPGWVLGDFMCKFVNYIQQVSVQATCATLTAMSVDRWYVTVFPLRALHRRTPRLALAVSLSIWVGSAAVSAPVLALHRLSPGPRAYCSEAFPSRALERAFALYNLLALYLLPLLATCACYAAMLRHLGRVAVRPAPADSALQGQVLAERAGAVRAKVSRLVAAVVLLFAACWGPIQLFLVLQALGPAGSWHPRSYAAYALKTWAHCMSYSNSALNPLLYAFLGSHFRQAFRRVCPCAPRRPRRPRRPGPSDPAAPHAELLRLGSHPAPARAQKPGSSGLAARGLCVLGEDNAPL
Chain of Beta-2 adrenergic receptor (Homo sapiens) (P07550 whole entry, looked up): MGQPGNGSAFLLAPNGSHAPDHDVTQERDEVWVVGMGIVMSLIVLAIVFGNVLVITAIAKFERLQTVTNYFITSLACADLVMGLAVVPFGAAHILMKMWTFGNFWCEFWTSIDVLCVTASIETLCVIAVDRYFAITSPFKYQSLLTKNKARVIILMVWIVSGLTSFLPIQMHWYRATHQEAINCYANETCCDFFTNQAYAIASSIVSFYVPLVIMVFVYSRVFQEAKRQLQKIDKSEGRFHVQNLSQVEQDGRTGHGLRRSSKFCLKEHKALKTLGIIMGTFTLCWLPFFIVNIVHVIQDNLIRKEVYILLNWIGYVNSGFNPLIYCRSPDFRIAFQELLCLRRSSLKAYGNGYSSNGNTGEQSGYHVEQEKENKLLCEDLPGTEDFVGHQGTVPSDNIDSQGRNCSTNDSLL
Chain of Muscarinic acetylcholine receptor M1 (Homo sapiens) (P11229 whole entry, looked up): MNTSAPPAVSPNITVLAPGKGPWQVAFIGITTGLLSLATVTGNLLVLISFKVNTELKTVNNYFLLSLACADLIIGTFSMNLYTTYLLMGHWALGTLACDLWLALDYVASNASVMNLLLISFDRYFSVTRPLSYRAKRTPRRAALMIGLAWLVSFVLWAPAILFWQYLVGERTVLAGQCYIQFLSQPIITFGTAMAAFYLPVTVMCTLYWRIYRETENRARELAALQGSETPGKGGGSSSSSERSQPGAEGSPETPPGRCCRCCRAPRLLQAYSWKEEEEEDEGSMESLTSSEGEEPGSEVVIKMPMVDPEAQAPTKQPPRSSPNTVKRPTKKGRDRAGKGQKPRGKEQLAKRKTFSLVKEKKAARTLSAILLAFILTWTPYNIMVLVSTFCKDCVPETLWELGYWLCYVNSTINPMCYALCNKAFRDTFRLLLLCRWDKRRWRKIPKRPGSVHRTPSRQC

Brc1ccc(Br)cc1
not listed: [19]
inactive: all other assays above

[N-]=[N+]=CC(=O)OC[C@H](N)C(=O)O
not listed: [10] | [11] | [12] | [13] | [14] | [19]
inactive: all other assays above

CCCCCCCCCCCOC(=O)c1ccccc1C(=O)OCCCCCCCCCCC
not listed: [5] | [6] | [9]
inactive: all other assays above

Nc1cccc2ccccc12
not listed: [10] | [19]
inactive: all other assays above

CC(=O)C(Cl)Cl
not listed: [12] | [13]
inactive: all other assays above

CC(C)(O)C(=O)Nc1ccc([N+](=O)[O-])c(C(F)(F)F)c1
not listed: [9] | [14] | [15] | [19]
inactive: all other assays above

Nc1cc(Cl)cc(Cl)c1
not listed: [15] | [19]
inactive: all other assays above
